An excerpt weighted towards active compounds, which were near 3.5% of everything screened.
Pf apPOL inh = Pf-apPOL DNA polymerase inhibition; 210,000 compounds, 0.25% hits; inhibition, % at 10 µM; AID 1794808; Recombinant Pf-apPOL, molecular beacon fluorescence, 1.5 h
mHTT-CaM PPI inh = disrupts binding of mutant huntingtin to calmodulin. AlphaScreen His-mHTT/GST-CaM binding, luminescence. AID 1671202. 190,000 compounds, 3.6% hits. inhibition, % at 15 µM;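 further: 0% = both proteins with DMSO and 100% = one protein alone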
Target sequence (P42858 whole entry, looked up, stated change not applied): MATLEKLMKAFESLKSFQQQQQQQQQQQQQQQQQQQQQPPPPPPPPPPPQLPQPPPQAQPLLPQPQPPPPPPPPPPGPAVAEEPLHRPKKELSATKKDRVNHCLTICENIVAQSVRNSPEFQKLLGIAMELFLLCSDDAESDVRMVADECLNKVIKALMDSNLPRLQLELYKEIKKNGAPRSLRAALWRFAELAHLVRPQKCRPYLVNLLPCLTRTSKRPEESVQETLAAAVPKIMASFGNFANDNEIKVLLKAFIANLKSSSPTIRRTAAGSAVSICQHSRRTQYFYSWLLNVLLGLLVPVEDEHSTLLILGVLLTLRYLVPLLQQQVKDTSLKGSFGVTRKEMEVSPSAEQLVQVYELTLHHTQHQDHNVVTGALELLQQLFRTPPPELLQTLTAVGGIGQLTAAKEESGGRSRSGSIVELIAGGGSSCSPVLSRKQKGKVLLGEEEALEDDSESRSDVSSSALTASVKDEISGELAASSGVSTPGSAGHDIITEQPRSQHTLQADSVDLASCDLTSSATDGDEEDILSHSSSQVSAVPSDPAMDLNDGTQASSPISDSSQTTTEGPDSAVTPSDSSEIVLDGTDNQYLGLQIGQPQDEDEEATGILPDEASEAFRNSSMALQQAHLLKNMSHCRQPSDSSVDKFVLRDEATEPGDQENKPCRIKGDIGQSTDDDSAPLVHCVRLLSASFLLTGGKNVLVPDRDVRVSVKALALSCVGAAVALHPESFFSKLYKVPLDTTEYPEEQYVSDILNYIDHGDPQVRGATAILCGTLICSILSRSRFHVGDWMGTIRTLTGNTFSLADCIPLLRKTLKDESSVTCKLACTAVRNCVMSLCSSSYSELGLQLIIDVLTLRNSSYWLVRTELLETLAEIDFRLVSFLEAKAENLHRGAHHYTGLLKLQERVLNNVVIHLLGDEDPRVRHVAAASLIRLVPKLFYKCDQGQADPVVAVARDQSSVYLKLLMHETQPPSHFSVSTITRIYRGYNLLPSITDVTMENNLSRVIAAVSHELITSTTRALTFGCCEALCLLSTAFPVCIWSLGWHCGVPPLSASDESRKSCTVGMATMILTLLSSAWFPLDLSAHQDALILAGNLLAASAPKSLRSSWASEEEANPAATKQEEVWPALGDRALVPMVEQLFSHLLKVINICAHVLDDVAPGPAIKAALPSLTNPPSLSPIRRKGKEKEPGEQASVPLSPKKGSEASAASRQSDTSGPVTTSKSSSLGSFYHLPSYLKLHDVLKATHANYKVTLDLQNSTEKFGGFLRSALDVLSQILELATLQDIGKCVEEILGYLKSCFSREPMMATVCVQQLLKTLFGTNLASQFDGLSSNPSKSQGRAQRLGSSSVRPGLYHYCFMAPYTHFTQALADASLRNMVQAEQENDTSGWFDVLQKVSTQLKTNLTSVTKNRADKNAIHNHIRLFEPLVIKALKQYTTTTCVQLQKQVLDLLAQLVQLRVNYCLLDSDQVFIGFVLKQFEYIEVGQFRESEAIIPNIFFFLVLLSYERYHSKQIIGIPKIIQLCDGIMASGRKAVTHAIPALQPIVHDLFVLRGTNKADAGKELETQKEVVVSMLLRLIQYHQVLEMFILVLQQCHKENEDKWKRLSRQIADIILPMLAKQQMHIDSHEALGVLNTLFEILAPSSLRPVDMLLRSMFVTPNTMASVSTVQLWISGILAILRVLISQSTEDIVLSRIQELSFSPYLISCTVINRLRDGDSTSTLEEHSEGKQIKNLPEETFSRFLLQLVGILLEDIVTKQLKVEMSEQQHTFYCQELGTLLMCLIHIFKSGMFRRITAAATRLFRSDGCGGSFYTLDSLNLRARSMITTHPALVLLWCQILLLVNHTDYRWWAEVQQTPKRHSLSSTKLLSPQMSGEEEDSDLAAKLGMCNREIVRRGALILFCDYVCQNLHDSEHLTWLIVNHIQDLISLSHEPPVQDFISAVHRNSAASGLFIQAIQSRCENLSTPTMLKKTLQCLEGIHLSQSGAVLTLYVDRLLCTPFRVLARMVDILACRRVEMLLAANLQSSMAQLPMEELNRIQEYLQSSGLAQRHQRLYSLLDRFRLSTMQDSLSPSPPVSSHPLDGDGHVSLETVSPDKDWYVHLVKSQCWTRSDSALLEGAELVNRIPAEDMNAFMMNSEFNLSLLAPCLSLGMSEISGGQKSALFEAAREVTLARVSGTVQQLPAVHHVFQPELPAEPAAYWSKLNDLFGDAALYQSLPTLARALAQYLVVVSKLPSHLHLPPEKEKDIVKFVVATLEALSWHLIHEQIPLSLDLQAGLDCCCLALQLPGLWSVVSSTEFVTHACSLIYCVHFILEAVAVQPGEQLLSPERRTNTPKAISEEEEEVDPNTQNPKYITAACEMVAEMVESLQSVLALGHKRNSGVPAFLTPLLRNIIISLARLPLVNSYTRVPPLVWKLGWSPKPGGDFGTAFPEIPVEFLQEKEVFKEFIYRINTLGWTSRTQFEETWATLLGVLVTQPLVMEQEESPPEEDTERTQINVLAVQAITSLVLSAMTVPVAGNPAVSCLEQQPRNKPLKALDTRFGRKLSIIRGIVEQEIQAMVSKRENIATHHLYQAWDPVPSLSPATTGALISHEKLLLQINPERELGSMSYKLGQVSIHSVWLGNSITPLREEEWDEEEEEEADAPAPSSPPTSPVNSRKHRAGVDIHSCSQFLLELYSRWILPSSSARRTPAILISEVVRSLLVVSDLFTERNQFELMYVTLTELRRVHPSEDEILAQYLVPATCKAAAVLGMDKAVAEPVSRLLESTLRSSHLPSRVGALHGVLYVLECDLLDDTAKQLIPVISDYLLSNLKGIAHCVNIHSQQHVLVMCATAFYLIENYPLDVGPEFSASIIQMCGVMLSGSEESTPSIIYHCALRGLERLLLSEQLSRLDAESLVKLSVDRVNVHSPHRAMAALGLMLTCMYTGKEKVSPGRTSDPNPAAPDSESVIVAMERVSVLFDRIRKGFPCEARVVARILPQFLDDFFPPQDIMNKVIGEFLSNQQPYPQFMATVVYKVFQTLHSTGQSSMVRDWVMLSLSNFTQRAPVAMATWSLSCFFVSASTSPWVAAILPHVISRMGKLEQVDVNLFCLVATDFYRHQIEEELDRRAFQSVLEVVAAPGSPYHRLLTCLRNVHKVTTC
An asterisk follows results filed as active; nt = no result shown; ! = not confirmed by another sample. No stated cut-off is given here; in the data, active means inhibition above about 50%; inactive means the rest.

SMILES | Pf apPOL inh | mHTT-CaM PPI inh
N#CC1=C(N)Oc2n[nH]c(-c3cccs3)c2C1c1ccc([N+](=O)[O-])s1 (stereo unspecified) | -1 | 55*
Cn1c(C2CCN(S(=O)(=O)c3cccs3)C2)nc2cccnc21 (stereo unspecified) | -7 | -1
CCN1C(=O)C2C(c3ccccc3O)NC(Cc3c[nH]c4ccccc34)(C(=O)O)C2C1=O (stereo unspecified) | 1 | -1
CN(CC(=O)NCc1cccnc1)S(=O)(=O)c1ccc2[nH]c3c(c2c1)CCCC3 | -5 | 21
COc1ccc(CNC(=O)C2CCN(c3nnc(-c4ccc(C)cc4)o3)CC2)cc1OC | -2 | 22
Cc1cccc(NC(=O)Cc2nc(-c3ccccn3)n[nH]2)c1 | -12 | 99*
CN1C(=O)C(O)(CC(=O)c2ccccn2)c2cc(Br)ccc21 (stereo unspecified) | -6 | 2
CCC(C)NC(=O)c1ccc(-c2ccnc(N3CCCCC3)n2)cc1 (stereo unspecified) | 2 | -7
O=C1N=c2ccccc2=C1c1sc(Nc2cccc(O)c2)nc1O | -1 | 61*
COc1cc(C2(c3ccc(O)c(OC)c3)C(=O)Nc3c(C)cc(Br)cc32)ccc1O | 3 | 60*
Cc1nc2c(C(=O)NC3CCCCC3)cnn2c(C)c1Cc1cccc(Cl)c1 | 12 | 61*
O=C(c1ccc(OCC2CCN(C(=O)c3cc(F)ccc3Cl)CC2)cc1)N1CCCC1 | -4 | 8
CC(=Cc1ccccc1)C=C1SC(=S)N(C2CC(=O)N(CCCCCC(=O)O)C2=O)C1=O (stereo unspecified) | -94 | 53*
O=C(CSc1n[nH]c(-c2ccccc2)n1)c1ccc(O)cc1O | 0 | 1
O=C(CC(=O)c1ccccc1Cl)c1ccccc1O | 0 | 50*
CCOc1ccc(NC(=O)C2CCCN(c3ncnc4c3nc3n4CCCCC3)C2)cc1 (stereo unspecified) | -4 | 27
Cc1ccc(S(=O)(=O)NCC(=O)Oc2ccccc2C)cc1 | -5 | -13
Cc1cccc(NC(=O)N2CCC(n3cnc4ccc(Cl)cc4c3=O)CC2)c1 | 0 | -2
COC(=O)C(C)NC(=O)N1CCC2(CC1)Nc1cc(F)ccc1-n1cccc12 (stereo unspecified) | 4 | 38
CCNC(=O)C1=CCN(C(=O)Nc2ccccc2)CC1 | 1 | 3
COc1cc(C2Nc3c(F)cccc3C3C=CCC32)cc(Br)c1OC (stereo unspecified) | -5 | 0
COCCn1cc2c3c(cccc31)CN(C(=O)COc1ccc(F)cc1)CC2 | -2 | 56*
CC(=O)N1CCc2sc(C(=O)N3CCN(c4cccc(Cl)c4)CC3)cc2C1 | 6 | 78*
Fc1ccc(N2Cc3ccccc3C2)cc1 | nt | -6
CC(=O)Nc1cccc2c(C(=O)NC(C)c3ccc(C)cc3C)ccnc12 (stereo unspecified) | 0 | 0
SMILES | Pf apPOL inh | mHTT-CaM PPI inh
O=C1Nc2ccc(Cl)cc2/C1=C/c1ccccc1 | 0 | 65*
Cc1ccc(-n2nc3c(c2NC(=O)c2ccc([N+](=O)[O-])cc2)CSC3)c(C)c1 | -5 | 50*
Cc1ccc(-c2nc(C=Nc3ccccn3)c(O)o2)cc1 | -2 | 9
CCc1ccc(-n2nnc(C(=O)O)c2C(F)(F)F)cc1 | 1 | 1
Nc1ccc(-c2c3ccccc3nc3cc(N)ccc23)cc1 | -1 | 100*
O=C(c1cc2c(s1)CCC(C(=O)N1CCN(Cc3ccccc3)CC1)C2)N1CCCC1 (stereo unspecified) | -2 | 11
CS(=O)(=O)N1CCN(c2ccc([N+](=O)[O-])c(NCCOc3ccc(Cl)cc3)c2)CC1 | -11 | 15
COc1ccccc1/C=C/C=c1\sc2nc(-c3cccs3)nn2c1=O | -4 | 10
CC1(CNC(=O)Cc2c[nH]c3ccccc23)CCOCC1 | -5 | 1
CC(C)C[C@@H](COCc1cccc(Cl)c1)N1CCN(C(=O)c2ccc(C(F)(F)F)cc2)CCC1=O | -4 | 99*
Cc1cc2c3c(c(Br)cc(S(=O)(=O)O)c3n1)C(=O)c1ccccc1-2 | 2 | 99*
CCc1ccc(CNC(=O)C2c3cc(OC)c(OC)cc3C(=O)N3CCc4ccccc4C23)cc1 (stereo unspecified) | 1 | 10
COc1ccc(OC)c(CN2CCc3nc(Nc4ccc5c(c4)OCCO5)ncc3C2)c1 | 4 | 50*
O=C(c1cc(F)ccc1F)N1CCC(CCOCc2ccc(F)cc2)CC1 | -8 | -21
O=C(c1ccccc1)N1CCC(CCNS(=O)(=O)c2ccccc2C(F)(F)F)CC1 | -2 | 40
Cc1ccccc1C(=O)N1C(C(=O)N2CCCC2)COC12CCCCC2 (stereo unspecified) | -2 | 3
CCCCOc1ccc(C(=O)Nc2c3c(nn2-c2cccc(Cl)c2)CS(=O)C3)cc1 (stereo unspecified) | 1 | 29
CCCCC(=O)NC(c1cccc([N+](=O)[O-])c1)c1ccc2cccnc2c1O (stereo unspecified) | -7 | 100*
COc1ccc(N2COc3cc4c(cc3C2)OCO4)cc1 | -8 | 7
COc1ccc(C(=O)N2CC3CC(NS(C)(=O)=O)C2C3)c(C)c1 (stereo unspecified) | 1 | -4
CC(C)n1c(C2CCN(C(=O)Cc3ccccc3F)C2)nc2ccncc21 (stereo unspecified) | -7 | -9
CC(=O)C1=C(C)NC(SCC(=O)c2ccc(Cl)c(Cl)c2)=C(C#N)C1c1ccco1 (stereo unspecified) | 2 | 54*
O=C(Cc1ccc([N+](=O)[O-])cc1)N1CCCC1 | -10 | 3
CCCn1cc2c3c(cccc31)CN(C(=O)CC(C)(C)C)CC2 | -3 | 17
CCCC(=O)NC(c1cccs1)c1cc([N+](=O)[O-])c2cccnc2c1O (stereo unspecified) | 5 | 100*
SMILES | Pf apPOL inh | mHTT-CaM PPI inh
COc1ccc(C2C3=C(CC(C)(C)CC3=O)Nc3ncnn32)cc1Br (stereo unspecified) | -4 | 2
COc1cc(OC)c(OC)cc1CN1CCc2nc(N3CCC(C)CC3)ncc2C1 | -6 | 10
C=CC[C@H]1CC=C[C@H](CC=C)N1C(C)=O | nt | -1
O=C(NCCCn1ccnc1)Nc1cccc(Cl)c1 | 0 | 89*
O=C(Nc1c2c(nn1-c1ccc(Cl)cc1)CSC2)c1cccs1 | -1 | 50*
O=C(c1ccc2c(c1)OCO2)N1CCCC1c1ccccc1Cl (stereo unspecified) | 1 | 4
Cc1ccc(C)c(C2CC(c3ccc(F)cc3)=NN2C(=O)CN2CCOCC2)c1 (stereo unspecified) | 2 | 50*
CC(=O)c1ccc(NC2=C(N3CCCCC3)C(=O)c3ccccc3C2=O)cc1 | -12 | 14
CCCn1cnc2ccc(-c3noc(Cc4cccs4)n3)cc21 | -6 | 23
CNC(=O)c1cc(NC(=O)C2CCC2)cc2nc(C)ccc12 | 10 | 5
CCC(CC)C(=O)Nc1ccc(Cl)cc1Cl | -2 | -5
CCCOc1ccc(C2C(C#N)=C(N)Oc3n[nH]c(-c4ccc5c(c4)OCO5)c32)cc1 (stereo unspecified) | -6 | 27
CC(C)C(=O)N1CCc2ccccc2C1C(=O)NC1CCCC1 (stereo unspecified) | 0 | -8
O=C1Nc2ccc(Br)cc2/C1=C/C1CC=CCC1 (stereo unspecified) | 4 | 51*
COCCCNC(=O)C1CCN(c2cnn(Cc3ccccc3)c(=O)c2)CC1 | -1 | -2
COc1cccc(-n2nc(C(=O)Nc3cc(C)ccc3OC)c3ccccc3c2=O)c1 | -2 | 3
Cn1c(=O)c(N2CCN(C(=O)COc3ccc(Cl)cc3)CC2)nc2ccncc21 | 6 | 20
CCCC1CCC2(CCCN2CCOC(=O)Nc2ccc(Br)cc2)CC1 (stereo unspecified) | -10 | 96*

Screens from PubChem BioAssay.
